Test results from ChEMBL document CHEMBL4513216, “Probing the Open Global Health Chemical Diversity Library for Multistage-Active Starting Points for Next-Generation Antimalarials” (ACS Infect Dis, 2020).
Out of some 69,000 compounds screened, about 8,600 (12%) showed an effect of 50% or more. This excerpt belongs to a sample that is enriched for strong results.

What follows are compounds tested on Plasmodium berghei (assay: Screen against P. berghei liver stage (PbLuc), transformed with Luciferase, at 10uM). Conditions: tested at 10 uM.
Type: functional, HepG2

Compared with N#Cc1ccccc1C(=O)Nc1cccc(CN2CCC(CO)CC2)c1, Cc1c(NCc2cccnc2)cccc1C(=O)N1CCC(N(C)C)C1 (stereo not given) is higher in INHIBITION: -43.1% for the first, 24.4% for the second.

Going from Cc1cc(OCC(=O)N2CCCC(c3nc(C)c(C)s3)C2)no1 (stereo not given) to Cc1cc(N2CCN(C(=O)CCc3scnc3C)CC2)nc(N)n1, the INHIBITION falls from 0.914% to -6.72%.

Compared with CC(O)CN1CCN(C(=O)c2ccc(N3CCCC3)nn2)CC1 (stereo not given), Cc1cc(N2CCN(C(=O)c3cc(Cl)c[nH]3)CC2)nc(C(C)C)n1 is higher in INHIBITION: -43.5% for the first, 24.6% for the second.

Going from O=C(CC1CCCC1)Nc1ccc(-n2cc(Br)cn2)nc1 to c1cc2n(n1)CC(CNCc1ccc(OC3CCCC3)nc1)CN2 (stereo not given), the INHIBITION rises from 24.8% to 41.5%.

First: CN(C)S(=O)(=O)CCCN1CCc2c(ncn2C2CC2)C1
Second: COCCN1C(=O)CCC12CCN(C(=O)CNC(C)=O)CC2
The INHIBITION of the first is higher: 33.7% for the first, -49.2% for the second.

Going from Oc1ccc(CCC2CCCCN2Cc2noc(C3CC3)n2)cc1 (stereo not given) to c1cc(CNCC2CNc3ccnn3C2)cc(OC2CCCC2)n1 (stereo not given), the INHIBITION rises from 26.5% to 60.7%.

Going from Cc1cc(N2CCN(C(=O)c3cc(Cl)c[nH]3)CC2)nc(N)n1 to Cc1cc(N2CCN(C(=O)c3cc(Cl)c[nH]3)CC2)nc(C)n1, the INHIBITION falls from 50.1% to 5.76%.

Going from COc1cc(C)nc(N2CCN(C(=O)CCc3ccncc3)CC2)n1 to Cc1cc(C)cc(CCC(=O)N2CCN(c3cc(C)nc(N)n3)CC2)c1, the INHIBITION rises from 7.18% to 80.5%.

Compared with CN1[C@@H](C(=O)NCC2CC2)C[C@H]2CN(Cc3ccsc3)C[C@H]21, c1cc(CNCC2CNc3ccnn3C2)cc(OC2CCCCC2)n1 (stereo not given) is higher in INHIBITION: -14.7% for the first, 40.2% for the second.

Going from NC(=O)c1cc2c(nc1N1C[C@H]3OC(=O)N(C4CCCC4)[C@H]3C1)CCC2 to c1cc(CNCC2CNc3ccnn3C2)cc(N2CCCCC2)n1 (stereo not given), the INHIBITION rises from 5.05% to 37%.

Compared with CC(C(=O)Nc1ccon1)n1ccc(C(F)(F)F)n1 (stereo not given), COc1cc(CNCC2CNc3ccnn3C2)ccn1 (stereo not given) is higher in INHIBITION: 15.1% for the first, 23.7% for the second.

First: N#Cc1cccnc1N1CCCN(C(=O)CCn2cncn2)CC1
Second: c1ccc(Cn2cncn2)c(CNCC2CNc3ccnn3C2)c1 (stereo not given)
The INHIBITION of the first is lower: 14.1% for the first, 36.4% for the second.

Going from c1ccc(Cn2cc(CNCC3CNc4ccnn4C3)cn2)cc1 (stereo not given) to c1cc(CNCC2CNc3ccnn3C2)cc(Cn2cccn2)c1 (stereo not given), the INHIBITION rises from 9.54% to 50.5%.

First: c1ccc(Cn2cccn2)c(CNCC2CNc3ccnn3C2)c1 (stereo not given)
Second: OCc1ccccc1CNCC1CNc2ccnn2C1 (stereo not given)
The INHIBITION of the first is higher: 45.8% for the first, -17% for the second.

Going from c1ccc(-n2ccnc2)c(CNCC2CNc3ccnn3C2)c1 (stereo not given) to c1cc(CNCC2CNc3ccnn3C2)cc(N2CCOCC2)n1 (stereo not given), the INHIBITION rises from 55.1% to 62.1%.
